Our source for the Inhibition values is ChEMBL document CHEMBL4513146, “CO-ADD screening of Karazin Kharkiv National University (Ukraine) compounds”.

Results with a measured potency or affinity are listed apart.

Assay [1] deals with Staphylococcus aureus. The following applies: Concentration 32 ug.mL-1;; ASSAY_TEST Inhibition of Bacterial Growth; detection method Absorption (OD600); MEDIA CAMHB; plate type 384well; NBS; CORNING #3640; time 18 hr.
For assay [2], the system named is Escherichia coli. As to conditions: Concentration 32 ug.mL-1;; ASSAY_TEST Inhibition of Bacterial Growth; detection method Absorption (OD600); MEDIA CAMHB; plate type 384well; NBS; CORNING #3640; time 18 hr.

With `COc1cccc(Oc2nccn3c(=O)n(CC(=O)NCc4ccc(SC)cc4)nc23)c1`, the Inhibition in assay [1] is listed as 10.98%; in assay [2], 2.64%.
The corresponding values for `Cc1cc(C)cc(NC(=O)CSc2nnc3c(=O)n(-c4ccc(Br)cc4)ccn23)c1` are 9.26% and -3.09%.
Take `CCc1ccc(NC(=O)CSc2nnc3ccc(C(=O)Nc4cccc(F)c4)cn23)cc1`: the Inhibition in assay [1] was 9.49%; in assay [2], -4.13%.
The like results for `CCOc1ccc(-n2ccn3c(SCC(=O)Nc4ccc(F)cc4F)nnc3c2=O)cc1` were, in that order, 5.96% and 2.93%.
`CCc1ccc(N(Cc2ccccc2F)S(=O)(=O)c2cccn3c(CC)nnc23)cc1`: the Inhibition in assay [1] is reported as -9.17%; in assay [2], 1.03%.
Turning to `COc1cc(NC(=O)Cn2nc3ccc(SC(C)(C)C)nn3c2=O)cc(OC)c1OC`, the Inhibition in assay [1] is on record as 10.38%; in assay [2], 1.07%.
As to `Cc1[nH]c2ccccc2c1C(=O)CSc1nnc2c(=O)n(-c3ccc(F)c(F)c3)ccn12`, the figures for the Inhibition in assay [1] and in assay [2] were 13.1% and -2.33%, respectively.
Regarding `CCc1nnc2c(SCC(=O)Nc3ccc(C)cc3Cl)nc3ccccc3n12`, the Inhibition in assay [1] is reported as 2.52%; in assay [2], 2.69%.
The like results for `Cc1ccc(C)c(C(=O)CSc2nnc3c(=O)n(-c4ccc(F)c(F)c4)ccn23)c1` were, in that order, 18.46% and 1.4%.
The corresponding values for `Cc1ccc(-c2ccc3nnc(CCC(=O)NCc4cccc(Br)c4)n3n2)cc1C` are 4.83% and -5.02%.
The corresponding values for `Cc1ccc(C)c(NC(=O)Cn2nc3n(C)c(=O)c4c(c(-c5ccccc5)cn4C)n3c2=O)c1` are -4.46% and -19.92%.
Regarding `Cc1ccc(NC(=O)Cn2nc3c(N4CCOCC4)nc4ccccc4n3c2=O)cc1C`, the Inhibition in assay [1] is 6.57%; in assay [2], -0.21%.
Regarding `COc1ccc(NC(=O)c2ccc3nn(CC(=O)Nc4cc(Cl)ccc4OC)c(=O)n3c2)cc1`, the Inhibition in assay [1] is given as 7.85%; in assay [2] it was -6.87%.
The like results for `CC(C)c1ccc(NC(=O)Cn2nc3c(N4CCCC4)nccn3c2=O)cc1` were, in that order, 2.8% and -0.46%.
The like results for `Cc1ccc(-c2ccc3nn(CC(=O)N4CCN(c5ccc(F)cc5)CC4)c(=O)n3n2)cc1C` were, in that order, -6.93% and -8.27%.
The corresponding values for `Cc1ccc(-n2ccn3c(=O)n(Cc4ccccc4F)nc3c2=O)cc1C` are 8.2% and -3.66%.
Consider `Cc1ccc2c(c1)N(C(=O)Cn1nc3ccc(Sc4ccccc4)nn3c1=O)CCO2`, for which the Inhibition turned out to be 5.63% in assay [1] and 2.06% in assay [2].
Regarding `O=S(=O)(c1ccc2nncn2c1)N(Cc1cc(F)cc(F)c1)c1ccc(F)cc1`, the Inhibition in assay [1] is listed as 2.59%; in assay [2], -3.43%.
The like results for `CSc1cccc(NC(=O)Cn2c(=O)c3nnc(C(C)C)n3c3ccccc32)c1` were, in that order, 14.38% and 4.25%.
The corresponding values for `COc1cc(OC)c(NC(=O)Cn2nc3ccc(SC4CCCCC4)nn3c2=O)cc1Cl` are 7.67% and 5.95%.
In the case of `COc1cccc(-n2ccn3c(SCC(=O)Nc4cc(Cl)ccc4OC)nnc3c2=O)c1`, the Inhibition in assay [1] is on record as 8.75%; in assay [2], -1.77%.
The like results for `COc1cc(OC)c(NC(=O)Cn2nc3c(Oc4cccc(C)c4C)nccn3c2=O)cc1Cl` were, in that order, 1.15% and -3.57%.
Consider `Cc1cc(C)cc(Nc2nc(C)cc3nn(CC(=O)Nc4ccc(C)c(F)c4)c(=O)n23)c1`, for which the Inhibition is on record as 9.64% in assay [1] and -0.61% in assay [2].
On to `CCOC(=O)c1ccccc1NC(=O)Cn1c(=O)c2nnc(C(C)C)n2c2ccccc21`, for which the Inhibition in assay [1] was found to be 9.86%; in assay [2], 0.49%.
The corresponding values for `COc1ccc(NC(=O)Cn2nc3c4cc(-c5cc(C)ccc5C)nn4ccn3c2=O)c(OC)c1` are 3.39% and 3.2%.
The corresponding values for `Cc1ccc(NC(=O)Cn2nc3cc(C)nc(Nc4ccc(F)cc4)n3c2=O)cc1` are 6.17% and -2.28%.
In the case of `CCOc1ccc(C(=O)Cn2nc3n(CCC(C)C)c(=O)c4sccc4n3c2=O)cc1`, the Inhibition amounted to 6.67% in assay [1] and 3.25% in assay [2].
The corresponding values for `Cc1ccc(-c2cc3c4nnc(CCC(=O)NCCCc5ccccc5)n4ccn3n2)cc1C` are 6.48% and 1.28%.
For the compound `CCc1nnc2ccc(S(=O)(=O)N(Cc3cccc(F)c3)c3ccc(OC)cc3)cn12`, the Inhibition in assay [1] was 7.39%; in assay [2], -21.14%.
Turning to `Cc1c(Cl)cccc1-n1ccn2c(=O)n(Cc3cccc(Cl)c3)nc2c1=O`, the Inhibition was 7.64% in assay [1] and -4.76% in assay [2].
As for `CCc1ccccc1NC(=O)Cn1nc2c(SC3CCCCC3)nccn2c1=O`, the values for the Inhibition in assay [1] and in assay [2] were 7.59% and -2.96%, respectively.
On to `O=C(Cn1nc2c3sc(N4CCCC4)nc3ncn2c1=O)Nc1ccccc1Cl`, for which the Inhibition in assay [1] was 4.77%; in assay [2], -9.42%.
Turning to `CCc1nnc2c(SCC(=O)Nc3c(C)cc(C)cc3C)nc3ccccc3n12`, the Inhibition is 7.54% in assay [1] and 3.61% in assay [2].
In the case of `CCCCc1ccc(NC(=O)Cn2nc3c(SC4CCCCC4)nccn3c2=O)cc1`, the results for the Inhibition in assay [1] and in assay [2] were -1.79% and -6.08%, respectively.
The corresponding values for `CCOc1ccccc1NC(=O)Cn1nc2c(Sc3ccc(C)cc3C)nccn2c1=O` are 2.42% and 0%.
